Reference: PubChem BioAssay AID1508600 (Functional Genomics Laboratory (NCATS/FGL), 2020)
Screen size: about 53,000 sequences; about 3,700 (7%) were called active. Many of the other results were omitted from the sample, so actives are more common in it than they were. A number with no mark means an inactive call.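 Rule for the calls: active = gene knockdowns whose robust z-score for IL-1 alpha signal is at least 2 or at most -2, so actives lie on both sides; inactive = the rest.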

Experiment: Components of the Cytosolic LPS Sensing Pathway: Gene Identification via Genome-wide siRNA Screen
Settings: RAW264.7 macrophages, IL-1a HTRF, actives lie on both sides, screened at 100 nM (by protocol), cells primed 5 h with Pam3CSK4 first
Description: Non-canonical inflammasome activation by cytosolic LPS is a critical component of the host response to Gram-negative bacterial infection, however we lack a comprehensive understanding of the cellular processes that control this pathway. Here we describe a genome-wide siRNA screen to identify genes regulating the mouse macrophage IL-1 alpha response to cytosolic LPS.
RAW264.7 cells were maintained in complete DMEM media, comprising DMEM with 4.5 g/L glucose, 10% FBS (Gemini Bio-Products, West Sacramento, CA), 2 mM Glutamine (Lonza) and 20 mM HEPES (Lonza), hereafter complete DMEM.
The RNAi screen was conducted in 384-well format using the Ambion Silencer Mouse Genome siRNA Library (#4391425), which consists of three unique, nonoverlapping, nonpooled siRNAs for each of 17,000 gene targets. siRNA reagents ([…]) were stamped into 384-well white flat-bottom microplates (Corning, 3570) using a Velocity11 VPrep liquid handling system (Agilent) integrated into a BioCel robotic platform (Agilent) in columns 1-22, leaving columns 23-24 empty for negative (Ambion, Negative control #1) and positive (mouse Casp4) controls, respectively. The median value of each plate's negative control column was used to normalize sample wells, and the positive control was used to assess transfection efficiency and assay performance.
Lipofectamine RNAiMAX Transfection Reagent ([…]; Invitrogen) was added in […] serum-free, antibiotic-free media to plate wells using a Thermo Scientific Matrix WellMate and Microplate Stacker. Plates were incubated for 45 min at room temperature to allow for the sufficient formation of siRNA-lipid complexes. Cells were seeded at a density of 1x10^4 cells per well in 20 microL media containing 20% (vol/vol) FBS without antibiotics. The final concentration of siRNA in each well was 100 nM. Cells were cultured for 48h at 37 degrees C in 5% CO2 before addition of […] of TLR ligand Pam3CSK4 for 5 hours. The medium was then removed, replaced with […] growth media and cell were transfected with […] of LipidA and TransIT-TKO (Mirus) for 24 hour. At the end of the LipidA treatment, […] of supernatant was transferred to a 384 Greiner Bio-one non-binding low volume plate and […] of IL-1a HTRF reagent (Cisbio, 62MIL1APEH) was added and incubated at room temperature overnight. The plates were read on an EnVision plate reader (PerkinElmer). Cell viability was measured by adding 20ul Cell Titer Glo to the original plate and running a luminescence read on the EnVision. The quantified IL-1a signal for each siRNA gene-targeted well was divided by the median of the negative control wells and multiplied by 100 to achieve a negative control normalized value for each well/siRNA. This normalized value was then used to generate a robust z-score by first taking the log of each value and then by subtracting the median and dividing by the […].

Sequence	z-score
GGAUAGAAAAUCUGUGUUUTT against Trim60	-0.401
CGAAUAUGGUAUUCACUCATT against Skint4	0.157
CCCUUUAUUAUUCCACUGUTT against Olfr530	-1.12
CGGCAGAAGGGUUUUUAUGTT against Rnf126	-0.365
CCUCAAACUAACCACUCACTT against Olfr1045	-1.13
GGUACCAACGUGUAUGGCATT against Gpaa1	0.182
GCACCCUAGAGGUAAAAGATT against Taf12	-2.95 (active)
CCAGUCACUAUUUGAGUGUTT against Erg	1.9
GGAAGAAAUGGACCAGCUGTT against Hgh1	-0.416
GGAAUUCAUCUUACAUUCCTT against Acox3	2.42 (active)
GCAGGAACACUGGUUUGAATT against Otud5	-0.653
CCAGUUAAACACAUUAGCCTT against Mxra8	-0.373
CGCAGUGAUUAUGACCUCCTT against Thegl	-2.34 (active)
GGGAUUUAAAGCCAACUUGTT against Sfpq	0.62
CGACUAUUUGGGUGGCAAGTT against Scin	-0.103
GGAAAAUGAUAGCAGACAUTT against Zfp810	-1.72
GCAGUGUAUAGGUGUACAATT against Krt2	3 (active)
GGCUGUUCAAAGUGACCCUTT against Hbp1	-3.11 (active)
GGGUAUGGCAUAAAUGUCCTT against Zpbp	-2.75 (active)
GGAGAGGCAUCUUUUCCUATT against Arhgap20	-0.338
GCUAUGUGUACAGCUGCUGTT against Vmn1r62	0.21
GGAUCAAAGGAAGAAGGGCTT against Zbtb24	-0.00585
GGACAUUGUCAAUAUGCUCTT against Pygm	0.633

Sequence	z-score
CCUACAGUGACCUUUCCCGTT against Apcs	-1.22
GGAGUGUAGUAAAUGUACCTT against Ppp1r13b	3.97 (active)
GGAGACUAAGGAGGUUUAUTT against Ruvbl1	0.494
GGGCAUAGAUUAGUCUUUATT against Ing2	1.01
GGCUCUAAAUUUUUUGUUCTT against Derl1	0.532
GGCUCCUAGUGAUUAAAAGTT against 4930578I06Rik	0.0788
GCUACAGAACCUGCUCUACTT against Thoc5	0.391
GCCACAGAGCUAGACUGUCTT against Wdr86	0.241
CCUACACCUAGAAAUCUAGTT against Gpr3	1.52
CCUCAAAUUUUGGGUCUCATT against Bcat2	-1.48
GGGCAGUAAGACCUUCAUGTT against Dhcr24	0.685
CCAGACUCCUCUUAGAAGGTT against Ankrd34c	0.73
GCUAUUUUGGGACGAGUCATT against Col13a1	-0.7
GGUAGUUCAGAUCUGAUUUTT against Svep1	0.599
GGGACGUAAAUCAAAUGAATT against P2ry12	0.096
GGAAUAGGAGCAAGUGUACTT against 9930021J03Rik	1.03
GCUGCUCCCUCUAAUAAAATT against Cbr1	-0.913
CCAAAAGGUUCGAGUUUCATT against Padi4	1.57
GGCCUUUAUUCUAUGCAGUTT against Htr3a	1.59
GGUGAAAGGAGCAAAUGAUTT against Fyco1	-0.332
GGGACAUGAGUAACUGAUGTT against Dhx8	-0.908
GGGAUAUUCAUUGACUUUGTT against Prr5	-1.88
GGGCAGCUACGUCAUUAAGTT against Prkg2	-0.442

Sequence	z-score
GGAAACAUGUCCUCACACATT against Top3b	1.41
GAACUUUUUUUCUGUGAACTT against Olfr175	-1.58
GCUGCUAUCCAGAAGGUAUTT against Egr2	-2.04 (active)
GGAUCCUCUCAUUAAGAAATT against Gabra1	-1.15
GGAAAACAAGAGGUGAUCUTT against Bfar	-1.62
CCUGCUCUCCUCAUUAUGUTT against Rnls	-0.115
GCUAGCAGAGAUACAAUGUTT against Rasal3	3 (active)
CCCAACUUAAAAGUACGUUTT against Hdac5	0.83
GCGACUGACCUUCAAACUGTT against Piwil4	0.193
CGGUGCACAACGUACCAAUTT against Srxn1	-0.0189
GGAAGGGCAAGUUAUGAAATT against Fgf14	0.0843
CGGGAAAGAGAUCAUCCCUTT against Nr1i2	-3.3 (active)
GGAGACUUCAGCACCUUUGTT against C4a	0.455
GCCUUGUUGUGUUGGCUUATT against Olfr1111	0.549
GGGAAGUGGGAUUCCUAAGTT against Fam220a	0.218
CGACAAGGAGACCUACAAATT against Itm2b	0.615
GGUACCAUAUGAGAGCUAATT against Tsr2	2.7 (active)
GGUUCAAUUCACAGAGCGCTT against Mrpl21	1.37
GUUCUUCUCUGUUGGUGCUTT against Vmn1r24	-2.12 (active)
GGAGUCCUUUAAGAUUAUATT against Pex13	1.3
GGAGACAAACUCAAAACUGTT against Lyplal1	-1.12
GCCCAUGUUAGAGGUUUUGTT against Rsph3a	0.838
CCGAUCAUUAUGAGCAUACTT against Nxf7	-1.76
